Assay outcomes deposited in PubChem BioAssay by several laboratories.
BoNT-F LC inh: blocks Botulinum neurotoxin F light chain protease. Multiplex microsphere protease cleavage assay, flow cytometry. inhibition, % at 10 µM. hit rate 0.22% among 360,000; in the data active means inhibition above about 35%, passing the limit was not always enough; inconclusive means no clear call, values can overlap the other calls; further: plate controls were buffer without enzyme for full effect and enzyme alone for no effect
Anthrax LF prot: blocks Bacillus anthracis lethal factor protease; P15917; multiplex microsphere protease cleavage assay, LF; inhibition, % at 10 µM; hit rate 0.12% among 360,000; further: plate controls were buffer without enzyme for full effect and enzyme alone for no effect
Autofluor counter: compound fluorescence in toxin protease inhibitor counterscreen | compound autofluorescence counterscreen, microsphere flow cytometry; hits give high values | fluorescence intensity (no concentration beside the values) | hit rate 3.1% among 360,000 | AID 624483; in the data active means fluorescence intensity above about 16000; inconclusive means no clear call, values can overlap the other calls
BoNT-A LC inh2: blocks Botulinum neurotoxin A light chain protease | hit rate 0.17% among 360,000 | AID 588499 | inhibition, % at 10 µM | multiplex microsphere protease substrate cleavage, flow cytometry; further: plate controls were buffer without enzyme for full effect and enzyme alone for no effect
DUSP3 inh: DUSP3 (human) phosphatase inhibition; P51452; recombinant VHR phosphatase, pNPP absorbance; inhibition, % at 13.3 µM; hit rate 0.52% among 290,000; AID 1654; in the data active means inhibition above about 50%
Target sequence (P51452 whole entry, looked up): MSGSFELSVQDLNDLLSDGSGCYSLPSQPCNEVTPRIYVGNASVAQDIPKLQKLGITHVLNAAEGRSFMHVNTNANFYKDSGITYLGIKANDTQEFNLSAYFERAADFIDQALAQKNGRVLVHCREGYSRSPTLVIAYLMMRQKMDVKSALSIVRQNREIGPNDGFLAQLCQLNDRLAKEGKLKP
MazF activator: MazEF (E. coli) toxin RNase activation; P0AE70; FAM/BHQ RNA-DNA oligo cleavage fluorescence, 5 h; activation, % at 20 µM; hit rate 0.32% among 350,000; AID 504720; in the data active means activation above about 50%
Target sequence (P0AE70 whole entry, looked up): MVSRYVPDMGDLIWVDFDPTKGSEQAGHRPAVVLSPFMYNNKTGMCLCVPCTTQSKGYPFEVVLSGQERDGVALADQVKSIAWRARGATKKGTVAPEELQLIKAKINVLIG
* hit, by the source's call; u = inconclusive; x = no result shown. In the library only some 4% were active in any assay of this set; here they are far more common. Unless noted, no stated cut-off is given here; in the data, active means inhibition above about 30%; inconclusive means no clear call, values can overlap the other calls; inactive means below that.

SMILES	BoNT-F LC inh	Anthrax LF prot	Autofluor counter	BoNT-A LC inh2	DUSP3 inh	MazF activator
O=C(Nc1nc2c(s1)CCCC2)c1cc(-c2ccccc2)nc2ccccc12	-4	-2	2609	-1	-2	5
CCOc1ccc(NC(=O)CN(C)C(=O)CC2CCCCC2)cc1OCC	-2	2	3825	0	x	3
Cc1ccc(F)cc1NC(=O)C1CCCN(c2ncccn2)C1 (stereo not given)	-2	-2	20027*	0	-4	-2
COc1cc2c(C#N)c(N3CCOCC3)nc(N)c2c(N)n1	-3	-1	3240	0	-1	20
COc1ccc(C(C(=O)NC2CCCC2)N(C(=O)c2snc(-c3ccc(F)cc3)c2N)c2cccc(F)c2)cc1 (stereo not given)	-1	-2	23994*	-2	8	-20
O=C/C(=C\Nc1ccccn1)c1nc2cc(Cl)ccc2o1	2	-5	3820	1	-23	11
COc1cccc(-c2nc(CS(=O)(=O)CC(=O)NCCCOC(C)C)c(C)o2)c1	1	-4	21662*	u	-1	5
Cc1cccc(C)c1OCC(=O)NNC(=O)Nc1ccc(Cl)cc1	-7	-6	6943	-1	22	4
CCOC(=O)N1CCC(NC(=O)c2oc3c(F)cccc3c2C)CC1	-4	-2	5773	1	3	12
CCOC(=O)N1N=C(C)CC1(O)c1ccc(Cl)cc1 (stereo not given)	2	-3	3138	-1	-10	0
COC(=O)c1ccc2c(=O)n(Cc3ccco3)c(SCC(=O)Nc3ccc(C)c(Cl)c3)nc2c1	-1	-2	23373*	-1	6	0
N#Cc1nc(-c2ccc(Cl)cc2)oc1NCc1ccco1	3	-7	3900	0	12	-1
CCOc1ccccc1CNC(=O)C1CCC(=O)N1C(C)C (stereo not given)	7	0	22457*	3	26	12
O=C(Cc1cccs1)N1CCC2(CC1)OCCO2	-1	0	20223*	-2	5	-5
Cc1ccc(N2CC(C(=O)Nc3nnc(SCc4ccccn4)s3)CC2=O)cc1 (stereo not given)	6	5	5018	2	15	-9
O=C(CNC(=O)N1CC(=O)Nc2ccccc21)Nc1ccccc1F	0	1	5812	2	9	-15
O=C(CSc1nc2c(c(=O)[nH]1)CCCC2)Nc1ccc(Cl)cc1F	0	-3	20550*	0	15	-5
CCC(C)c1ccc2oc(-c3ccc(NC(=O)c4ncn[nH]4)cc3)nc2c1 (stereo not given)	-2	2	20099*	-1	16	-8
CCCCOCCCNS(=O)(=O)c1ccccc1	-25	-3	7983	-1	8	0
OC1(c2cccc(C(F)(F)F)c2)CCN(Cc2nnnn2Cc2ccccc2)CC1	5	-1	2645	0	26	-5
COc1cccc(-c2nnn(CCC(=O)O)n2)c1	3	1	19600*	u	-30	-7
Cc1[nH]c2ccccc2c1/C=C(\C#N)C(=O)NC(C)c1ccccc1 (stereo not given)	3	-6	22234*	3	18	-1
CN1CCN(C(=O)/C(=C/c2ccccc2F)NC(=O)c2ccccc2)CC1	-8	5	3068	-1	-3	-1
CCOC(=O)c1cnn(-c2cccc(Cl)c2)c1N	-4	-3	16767*	-2	28	7
O=C(NN1CCOCC1)c1ccc(Br)cc1	-11	12	3043	-3	x	5
SMILES	BoNT-F LC inh	Anthrax LF prot	Autofluor counter	BoNT-A LC inh2	DUSP3 inh	MazF activator
COc1cc(/C=C/C(=O)OCC(=O)c2c[nH]c3ccccc23)ccc1OC(F)F	-4	-1	2262	0	9	7
O=C(CC1Nc2ccccc2NC1=O)Nc1cc(Cl)cc(Cl)c1 (stereo not given)	-8	0	22648*	-6	-13	-1
Cc1ccc(-c2cc(C)nc3nc(N)nn23)cc1	3	1	16426*	0	19	7
Cn1c(-c2sc(=S)n(-c3ccccc3)c2N)nc2ccccc21	-4	-3	5319	1	26	22
CCOC(=O)c1cnc(SCC(=O)c2ccccc2)nc1N	-4	0	24281*	-1	29	6
CCc1c(O)nc(SCC(=O)Nc2nc3ccccc3s2)n(C2CCCCC2)c1=O	u	-8	4298	-7	10	-4
Cc1nc(N)sc1-c1csc(N(C)c2ccc(O)cc2)n1	-6	-1	23793*	0	8	19
Cc1csc(NC(=O)c2sc3nc(-c4cccs4)ccc3c2N)n1	x	x	x	x	-4	5
CC1Cc2ccccc2N1C(=O)Cn1c(=O)cc(O)c2ccccc21 (stereo not given)	-9	-4	24078*	u	29	2
COc1ccc(Cc2c(O)nc[nH]c2=O)cc1	-5	2	16832*	u	13	3
CCc1ccccc1NC(=O)c1ccc(S(=O)(=O)N2CCCC2)cc1	0	4	4379	1	-29	-2
Cc1oc2ccc(OC(=O)COc3c(F)c(F)c(F)c(F)c3F)cc2c1C(=O)OC(C)C	-6	-1	2247	0	34	-13
CC(=O)OCCCN1C(=O)c2ccc(Br)cc2C1=O	1	-10	22144*	u	8	11
CC(=O)C1=NN(c2ccccc2)C(c2ccc3c(c2)OCO3)N1c1ccc(N2CCOCC2)cc1 (stereo not given)	-4	-2	2386	2	-6	0
N#C/C(=C/c1ccc(Sc2nc3ccccc3[nH]2)o1)c1ccccc1F	-4	-2	16534*	u	2	16
CCSc1nnc(NC(=O)C2CSC3(C)CCC(=O)N23)s1 (stereo not given)	x	x	x	x	x	5
N=c1n(CCO)c2ccccc2n1Cc1ccccc1	-12	1	2521	-1	29	0
COC(=O)C1=CN(Cc2ccc(F)cc2)C=C(C(=O)OC)C1c1cc(OC)c(OC)c(OC)c1	-18	-16	3925	-5	-12	1
CCOc1ccccc1N(C)S(=O)(=O)c1ccc2c(c1)CC(C)N2C(=O)C1CC1 (stereo not given)	x	x	x	x	50*	4
O=C(Nc1ccc(Cl)cc1)c1csc(-c2ccccc2)n1	-3	-4	16593*	-1	29	2
COc1cccc(CNc2ccc(N3CCC(C)CC3)cc2)c1OC	-5	-4	19533*	3	9	0
Cn1c(CNC(=O)c2ccco2)nnc1SCC(=O)Nc1ccc(Br)cc1F	-16	0	2580	-1	-8	4
O=C(Nc1sc2c(c1C(=O)O)CCC2)c1ccccc1	3	4	3925	0	52*	3
O=C1CCCc2ccccc2N1Cc1ccccc1	-1	-9	5752	0	-7	6
Cn1c(CCNC(=O)c2ccccc2)nc2cc(NC(=O)C3CCCCC3)ccc21	2	-1	18656*	3	4	-3
CN(C)CCCN(C(=O)c1cc2ccccc2oc1=O)c1nc2ccc(F)cc2s1	-4	1	10990	-1	-18	27
